Data taken from PubChem BioAssay (NCATS).
Inconclusive results are not listed. Activity calls are given as the source filed them. Unless noted, calls follow the shape of the dose curve; as a rule, active = well fitted curve in the direction sought with a large enough effect; inconclusive = small, poorly fitted or top-dose-only effect, or another doubt; inactive = no such curve, though single readings can be large; an effect the other way counts as inactive or inconclusive.

Legend:
[1] = target: Cytochrome P450 1A2 (Homo sapiens) (UniProt P05177); test: p450-cyp1a2 (AID 410; calls by dose curve; also: potency is read from the fitted curve at half-maximal effect)
Summary of the method: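 20nM CYP1A2 with 100uM Luciferin-ME (at Km) in 100mM KPO4; compound preincubated 10 min, NADPH regeneration added, 60 min at room temperature. Luciferin quantified by luminescence after detection reagent; normalized to 57 uM furafylline.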

[2] = target: Glucocorticoid receptor (Homo sapiens) (UniProt P04150); test: GR-EFC Redistribution (AID 451; calls by dose curve; also: potency is read from the fitted curve at half-maximal effect); details: CHO-K1 GR-EFC translocation, beta-gal luminescence, 2 h
Summary of the method: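 CHO-K1 cells expressing nuclear EA and GR-ED fragments of b-gal; compounds titrated up to 46 uM final, 2 h at 37 C. GR nuclear translocation read as complemented b-gal luminescence after 1 h RT detection.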

[3] = target: 3',5'-cyclic-AMP phosphodiesterase 4B (Homo sapiens) (UniProt Q07343); test: qHTS Assay for Inhibitors of PDE-IV (AID 607; active = well fitted activation curve with a large enough effect in the main read-out, with a control signal flat, not every such curve was filed as active; also: % of control where 0% means no effect)
Summary of the method: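 Live HEK293 cells with a modified cyclic nucleotide-gated (CNG) channel report intracellular cAMP via membrane-potential dye fluorescence (ex 535/em 590 nm). Endogenous PDE-IV was targeted. Compounds were tested at up to 22.9 uM final; RO 20-1724 100 uM served as control.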

[4] = target: Guanine nucleotide-binding protein G(i) subunit alpha-1 (Homo sapiens) (UniProt P63096); test: qHTS Assay for Inhibitors of RGS12 GoLoco Motif Activity (Green Fluorophore) (AID 879);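 also: 0% = labeled peptide with Gαi1 and full inhibition = labeled peptide alone without protein; negative values mean loss of peptide binding seen as reduced polarization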
Summary of the method: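 Fluorescence polarization assay: 50 nM Gαi1 with 10 nM FITC-labeled RGS12 GoLoco peptide in 10 mM Tris pH 7.5, 150 mM NaCl, 0.1 mM GDP, 0.05% NP40, 10 min at room temperature with compound.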

[5] = target: Cytochrome P450 3A4 (Homo sapiens) (UniProt P08684); test: qHTS Assay for Inhibitors and Substrates of Cytochrome P450 3A4 (AID 884); also: nearly all actives have a fitted effect of over 50% in size; also: potency is read from the fitted curve at half-maximal effect
Summary of the method: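 20 nM human CYP3A4 with 25 uM Luciferin-PPXE (at KM) in 200 mM KPO4, preincubated 10 min with compound; NADPH regeneration started a 60 min RT reaction. Luciferin detected by luminescence, normalized to 57 uM ketoconazole as full inhibition.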

[6] = qHTS Assay for Identification of Small Molecule Antagonists for NFkB Signaling Pathway (AID 895; active = well fitted inhibition curve with a large enough effect in the signal ratio, with a control signal flat, not every such curve was filed as active; the % refers to the signal ratio; also: % is scaled to controls: 0 for no effect and ±100 for the full control effect)
Summary of the method: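 ME-180 NFkB-bla cells (beta-lactamase under NFkB response element), plated overnight, treated with compound then 10 pM TNF alpha (about EC50) for 5 hrs at 37 C. LiveBLAzer FRET read at 460/530 nm emission, 405 nm excitation.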

[7] = qHTS Assay for Identification of Small Molecule Antagonists for Thrombopoietin (TPO) Signaling Pathway (AID 918); details: TPO-dependent cell signaling reporter, antagonist mode; also: potency is read from the fitted curve at half-maximal effect; nearly all actives have a fitted effect of over 60% in size
Summary of the method: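 Murine Ba/F3 cells expressing human TPO receptor and a Glycoprotein IIb promoter-luciferase reporter, IL-3-starved overnight, treated with compound plus TPO at EC50 (26 pM final). After 24 h at 37 C, luminescence read to detect inhibitors.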

[8] = target: Pyruvate kinase (Leishmania mexicana) (UniProt Q27686); test: qHTS Validation Assay for Inhibitors of Leishmania Mexicana Pyruvate Kinase (AID 945);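 also: 0% = DMSO only neutral control wells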
Summary of the method: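 Mutant LmPYK (E451W), 0.2 nM, plus 0.5 mM PEP and 0.1 mM ADP in 50 mM imidazole pH 7.2 containing 0.01% Tween 20 and 0.05% BSA. Incubated 1 h at room temperature; luminescence via PKLight, normalized to DMSO.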

[9] = target: Pyruvate kinase PKM (Homo sapiens) (UniProt P14618); test: qHTS Assay for Activators of Human Muscle Pyruvate Kinase (AID 954; active = well fitted curve in the direction sought with a large enough effect, not every such curve was filed as active;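 also: 0% = uninhibited enzyme and -100% = no enzyme or full thiadiazolimine inhibition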)
Summary of the method: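 Enzyme was run at intermediate activity so both inhibitors and activators could be detected. ATP formed from ADP and PEP by 0.1 nM human PKM2 during a 1 h room-temperature incubation was quantified by coupled luciferase luminescence.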

[10] = target: alpha-glucosidase (Oryza sativa, rice) (UniProt Q653V4); test: Counterscreen for Glucocerebrosidase Inhibitors: qHTS Assay for Rice alpha-Glucosidase at pH 5.0 (AID 997);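 also: 0% = full activity with enzyme and -100% = basal without enzyme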
Summary of the method: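 Rice alpha-glucosidase (4 nM final) with 400 uM 4-methylumbelliferyl-alpha-D-glucopyranoside in citrate buffer pH 5.0, 20 min at room temperature, stopped at pH 10; fluorescence 365/440 nm, compounds 0.7 nM–77 uM, AC50 from Hill fits.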

[11] = target: Ubiquitin carboxyl-terminal hydrolase 1 (Homo sapiens) (UniProt O94782); test: Inhibitors of USP1/UAF1: Pilot qHTS (AID 504865); also: nearly all actives have a fitted effect of over 35% in size; also: potency is read from the fitted curve at half-maximal effect
Summary of the method: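 Enzyme-free wells gave the negative control, while test wells held 1nM USP1/UAF1 preincubated with compound for 15 min at room temperature. Ub-Rho at 150nM final started the reaction, and fluorescence at 480/540 nm was recorded kinetically.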

[12] = target: DNA dC->dU-editing enzyme APOBEC-3G (Homo sapiens) (UniProt Q9HC16); test: qHTS for inhibitors of Vif-A3G interactions: Validation (AID 588379); also: 0% is about no effect
Summary of the method: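 HeLa cells stably expressing Vif and A3G-eYFP, 700 cells/well, incubated overnight at 37 deg C, then exposed to compound overnight at 37 deg C. Inhibition of Vif-mediated degradation read as increased yellow fluorescence (Ex 488/Em 500-530) by laser-scanning cytometry.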

[13] = system: Zika virus NS2B-NS3 protease; test: Primary screen GU AMC qHTS for Zika virus inhibitors (AID 1347154);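 also: 0% = no-inhibitor control and -100% = no-enzyme control; nearly all actives have a fitted effect of over 70% in size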
Summary of the method: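 Unlinked Zika NS2B hydrophilic domain–NS3 protease complex at 25 nM in 10 mM Tris-HCl pH 8.0, 0.01% Tween 20, with an AMC peptide substrate. Fluorescence change (340/450 nm) over 15 min at room temperature, normalized to controls, fitted to 4-parameter Hill.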

[14] = target: Glucocorticoid receptor (Homo sapiens) (UniProt P04150); test: GR-GFP Redistribution (AID 450;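 active = compounds whose dose series gives a full or clear partial fitted curve of increased nuclear translocation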; also: potency is read from the fitted curve at half-maximal effect); details: U2OS GR-GFP nuclear translocation, laser cytometry, 2 h
[15] = target: Mitogen-activated protein kinase 10 (Mus musculus) (UniProt Q61831); test: JNK3 AlphaScreen Assay (AID 530; active = well fitted curve in either direction with a large enough effect, not every such curve was filed as active;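 also: kinase came from lysate of stimulated human HepG2 cells; signal reports phosphorylation of biotinylated GST-cJun 1-79 at Ser73 with 10 µM ATP; series mostly up to about 57 µM; % is scaled to controls: 0 for no effect and ±100 for the full control effect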)
Summary of the method: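 Pre-activated (IL-1β/TNFα) JNK3 in HepG2 lysates phosphorylates biotin-GST-cJun(1-79), 10 uM ATP; anti-phospho-cJun(Ser73) AlphaScreen read at room temperature, pH 7.6 Tris buffer. Compounds pre-incubated 15 min as titrations.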

[16] = target: Cytochrome P450 2C9 (Homo sapiens) (UniProt P11712); test: qHTS Assay for Inhibitors and Substrates of Cytochrome P450 2C9 (AID 883); also: potency is read from the fitted curve at half-maximal effect; nearly all actives have a fitted effect of over 60% in size
Summary of the method: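 10nM CYP2C9 + 100uM Luciferin-H (=KM), 25mM KPO4; cpd 10 min 37C; NADPH regen, 60 min 37C; stop/detect with P450 Glo-Buffer 20 min; luminescence. Norm. to 57uM sulphaphenazole as full inhibition.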

[17] = target: Cytochrome P450 3A4 (Homo sapiens) (UniProt P08684); test: qHTS Assay for Activators of Cytochrome P450 3A4 (AID 885); also: nearly all actives have a fitted effect of over 65% in size
Summary of the method: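 Quantitative HTS format: compounds preincubated with 20nM human CYP3A4 and Luciferin-PPXE substrate at KM, reaction started by NADPH regeneration, stopped after 60 min, luciferase luminescence read 20 min later.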

[18] = target: N-terminal Xaa-Pro-Lys N-methyltransferase 1 (Homo sapiens) (UniProt Q9BV86); test: Confirmatory qHTS for Inhibitors of N-terminal methyltransferase 1 (NTMT1): MTaseGlo Assay (AID 1645874);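 also: luminescence from SAH made as NTMT1 methylates SPKRIA peptide using SAM; series mostly up to about 100 µM; 0% = DMSO control and -100% = no-enzyme control; nearly all actives have a fitted effect of over 65% in size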
Summary of the method: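 Compounds are incubated with 125 nM NTMT1 and 100 uM SAM for 15 min before the SPKRIA peptide (1 uM) starts a 30 min room-temperature methylation. SAH is measured by coupled luciferase luminescence and curves fitted to a Hill equation.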

[19] = Primary qHTS for inhibitors of nuclear receptor binding SET domain protein 2 (NSD2) in an isogenic RCH-ACV NSD2 p.E1099K mutant (9B) (AID 1645876); also: potency is read from the fitted curve at half-maximal effect; nearly all actives have a fitted effect of over 70% in size
[20] = Primary qHTS for inhibitors of nuclear receptor binding SET domain protein 2 (NSD2) in an RCH-ACV wild type WT cells (2C) (AID 1645877); also: potency is read from the fitted curve at half-maximal effect; nearly all actives have a fitted effect of over 70% in size
[21] = target: Glutathione peroxidase 1 (Homo sapiens) (UniProt P07203); test: Primary qHTS Assay for Inhibitors of Recombinant Selenoprotein Glutathione Peroxidase 1 (GPX1) (AID 1845191); also: % is scaled to controls: 0 for no effect and ±100 for the full control effect; nearly all actives have a fitted effect of over 65% in size
Summary of the method: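 GR-coupled assay: compounds preincubated 30 min at room temperature with GPX1, then reaction started with CHP; final 10 nM GPX1, 1 mM GSH, 0.5 mM CHP, 0.5 mM NADPH, 100 nM GR, 0.01% BSA, pH 7.5 Tris buffer. NADPH fluorescence (340/450 nm) read at 0 and 15 min.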

[22] = target: Phospholipid hydroperoxide glutathione peroxidase GPX4 (Homo sapiens) (UniProt P36969); test: Primary qHTS Assay for Inhibitors of Recombinant Selenoprotein Glutathione Peroxidase 4 (GPX4) (AID 1845192); details: outcome: dose series up to 50 µM unless noted; also: series mostly up to about 50 µM; % is scaled to controls: 0 for no effect and ±100 for the full control effect; nearly all actives have a fitted effect of over 65% in size
Summary of the method: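 GR-coupled assay: recombinant GPX4 preincubated 30 min with compound at room temperature; final 200 nM GPX4, 1 mM GSH, 0.5 mM cumene hydroperoxide, 0.5 mM NADPH, 100 nM GR, 0.01% BSA, pH 7.5 Tris. NADPH fluorescence (340/450 nm) read at 0 and 15 min.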

[23] = qHTS drug screen for cell cycle checkpoint inhibitors in PARPi-resistant BRCA-mutant ovarian cancer cell lines. (AID 1963452; calls by dose curve); details: PEO1/OlaR viability, CellTiter-Glo luminescence, 96 h, stronger effect = lower value
Summary of the method: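 PEO1, PEO4 and PEO1/OlaR ovarian cancer cells, 600 per well, exposed 96 h at 37C to a dilution series. Viability read by CellTiter-Glo luminescence, normalized to DMSO and empty wells; activity summarized as Z-AUC.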

[24] = NCATS anti-infectives library activity on HEK293 viability as a counter-qHTS vs the C. elegans viability qHTS (AID 1745854);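 also: HEK293 cells exposed to compounds for 24 hr before the viability read; % is scaled to controls: 0 for no effect and ±100 for the full control effect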
Summary of the method: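 HEK293 cells (1,500/well) exposed 24 hr at 37C to 1:5 titrations, up to 41.7 uM final; counter-screen to a C. elegans viability qHTS. Viability by CellTiter-Glo luminescence after 10 min at room temperature; digitonin as control.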

Chain of DNA dC->dU-editing enzyme APOBEC-3G (Homo sapiens) (Q9HC16 whole entry, looked up): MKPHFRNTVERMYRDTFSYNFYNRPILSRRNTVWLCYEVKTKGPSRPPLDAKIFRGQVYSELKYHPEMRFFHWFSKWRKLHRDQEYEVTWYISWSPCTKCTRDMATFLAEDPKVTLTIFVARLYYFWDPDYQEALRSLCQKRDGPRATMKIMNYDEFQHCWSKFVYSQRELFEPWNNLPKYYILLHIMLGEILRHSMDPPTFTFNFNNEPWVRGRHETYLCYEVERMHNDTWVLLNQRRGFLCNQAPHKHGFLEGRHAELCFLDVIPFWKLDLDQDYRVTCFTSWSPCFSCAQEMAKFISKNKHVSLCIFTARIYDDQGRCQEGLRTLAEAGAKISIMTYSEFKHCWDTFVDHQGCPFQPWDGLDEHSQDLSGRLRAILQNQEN
Chain of Glucocorticoid receptor (Homo sapiens) (P04150 whole entry, looked up, the tested form may be a part): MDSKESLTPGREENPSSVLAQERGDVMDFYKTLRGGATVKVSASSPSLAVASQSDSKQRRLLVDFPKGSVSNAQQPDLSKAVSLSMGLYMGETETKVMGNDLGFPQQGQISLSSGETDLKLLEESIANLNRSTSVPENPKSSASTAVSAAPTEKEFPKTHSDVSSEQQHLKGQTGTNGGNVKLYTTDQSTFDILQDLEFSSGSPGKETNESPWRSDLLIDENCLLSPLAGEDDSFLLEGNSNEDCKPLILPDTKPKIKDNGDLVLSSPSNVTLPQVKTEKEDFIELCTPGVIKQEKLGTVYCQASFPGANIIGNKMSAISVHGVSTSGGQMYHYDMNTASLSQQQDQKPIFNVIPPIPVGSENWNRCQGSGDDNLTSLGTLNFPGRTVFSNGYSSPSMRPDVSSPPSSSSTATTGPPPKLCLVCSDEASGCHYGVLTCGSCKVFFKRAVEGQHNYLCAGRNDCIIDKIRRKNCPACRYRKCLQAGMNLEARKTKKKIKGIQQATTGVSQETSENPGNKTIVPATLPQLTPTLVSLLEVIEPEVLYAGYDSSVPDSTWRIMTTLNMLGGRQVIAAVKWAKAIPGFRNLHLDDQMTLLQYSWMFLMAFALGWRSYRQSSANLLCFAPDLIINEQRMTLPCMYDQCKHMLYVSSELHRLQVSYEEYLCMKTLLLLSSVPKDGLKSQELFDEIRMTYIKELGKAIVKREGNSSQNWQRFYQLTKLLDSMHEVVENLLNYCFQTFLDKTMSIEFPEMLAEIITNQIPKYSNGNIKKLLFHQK
Chain of Cytochrome P450 1A2 (Homo sapiens) (P05177 whole entry, looked up): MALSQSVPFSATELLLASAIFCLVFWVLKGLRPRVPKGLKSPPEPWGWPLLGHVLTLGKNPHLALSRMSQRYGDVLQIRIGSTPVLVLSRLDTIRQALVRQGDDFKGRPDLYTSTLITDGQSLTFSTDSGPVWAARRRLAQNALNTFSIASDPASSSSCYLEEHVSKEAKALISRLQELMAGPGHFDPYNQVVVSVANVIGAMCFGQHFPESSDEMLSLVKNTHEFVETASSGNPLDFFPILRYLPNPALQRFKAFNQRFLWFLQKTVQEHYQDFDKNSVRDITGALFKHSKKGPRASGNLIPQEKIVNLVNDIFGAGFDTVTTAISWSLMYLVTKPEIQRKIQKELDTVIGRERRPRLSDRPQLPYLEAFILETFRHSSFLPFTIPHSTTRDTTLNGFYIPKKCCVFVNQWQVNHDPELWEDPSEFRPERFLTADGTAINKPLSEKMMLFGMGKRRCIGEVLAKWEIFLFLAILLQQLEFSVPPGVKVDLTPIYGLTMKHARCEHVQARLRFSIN
Chain of 3',5'-cyclic-AMP phosphodiesterase 4B (Homo sapiens) (Q07343 whole entry, looked up): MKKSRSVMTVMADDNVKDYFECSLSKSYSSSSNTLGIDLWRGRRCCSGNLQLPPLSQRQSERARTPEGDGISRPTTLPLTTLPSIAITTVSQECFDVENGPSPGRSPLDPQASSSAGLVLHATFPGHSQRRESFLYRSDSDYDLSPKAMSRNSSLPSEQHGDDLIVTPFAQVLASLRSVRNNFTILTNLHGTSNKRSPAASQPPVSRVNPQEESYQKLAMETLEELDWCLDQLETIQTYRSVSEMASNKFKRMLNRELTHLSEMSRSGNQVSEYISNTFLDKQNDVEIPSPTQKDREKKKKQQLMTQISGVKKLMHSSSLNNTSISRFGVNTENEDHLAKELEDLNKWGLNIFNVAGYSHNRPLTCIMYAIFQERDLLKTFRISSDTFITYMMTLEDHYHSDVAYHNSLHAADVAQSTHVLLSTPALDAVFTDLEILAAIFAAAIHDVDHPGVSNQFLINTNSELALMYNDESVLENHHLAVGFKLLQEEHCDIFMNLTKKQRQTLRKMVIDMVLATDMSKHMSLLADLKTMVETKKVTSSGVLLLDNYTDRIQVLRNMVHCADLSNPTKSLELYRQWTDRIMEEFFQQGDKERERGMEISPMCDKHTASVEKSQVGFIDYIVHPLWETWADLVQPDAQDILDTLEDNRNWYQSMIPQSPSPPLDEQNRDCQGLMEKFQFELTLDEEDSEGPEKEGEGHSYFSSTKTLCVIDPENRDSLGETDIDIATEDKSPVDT
Chain of Cytochrome P450 3A4 (Homo sapiens) (P08684 whole entry, looked up): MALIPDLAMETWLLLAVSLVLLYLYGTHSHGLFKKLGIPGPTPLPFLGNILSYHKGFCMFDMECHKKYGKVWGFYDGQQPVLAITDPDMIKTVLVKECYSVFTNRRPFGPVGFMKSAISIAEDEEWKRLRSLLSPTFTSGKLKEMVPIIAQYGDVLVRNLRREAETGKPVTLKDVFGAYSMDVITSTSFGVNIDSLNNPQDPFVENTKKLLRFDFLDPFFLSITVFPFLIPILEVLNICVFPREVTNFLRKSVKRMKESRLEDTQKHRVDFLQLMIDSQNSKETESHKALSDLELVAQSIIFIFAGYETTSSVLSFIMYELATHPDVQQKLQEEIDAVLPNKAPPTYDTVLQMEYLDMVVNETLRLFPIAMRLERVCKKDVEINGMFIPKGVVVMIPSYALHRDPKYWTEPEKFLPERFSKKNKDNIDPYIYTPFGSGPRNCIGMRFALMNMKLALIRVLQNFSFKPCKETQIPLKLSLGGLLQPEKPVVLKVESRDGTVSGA
Chain of Ubiquitin carboxyl-terminal hydrolase 1 (Homo sapiens) (O94782 whole entry, looked up): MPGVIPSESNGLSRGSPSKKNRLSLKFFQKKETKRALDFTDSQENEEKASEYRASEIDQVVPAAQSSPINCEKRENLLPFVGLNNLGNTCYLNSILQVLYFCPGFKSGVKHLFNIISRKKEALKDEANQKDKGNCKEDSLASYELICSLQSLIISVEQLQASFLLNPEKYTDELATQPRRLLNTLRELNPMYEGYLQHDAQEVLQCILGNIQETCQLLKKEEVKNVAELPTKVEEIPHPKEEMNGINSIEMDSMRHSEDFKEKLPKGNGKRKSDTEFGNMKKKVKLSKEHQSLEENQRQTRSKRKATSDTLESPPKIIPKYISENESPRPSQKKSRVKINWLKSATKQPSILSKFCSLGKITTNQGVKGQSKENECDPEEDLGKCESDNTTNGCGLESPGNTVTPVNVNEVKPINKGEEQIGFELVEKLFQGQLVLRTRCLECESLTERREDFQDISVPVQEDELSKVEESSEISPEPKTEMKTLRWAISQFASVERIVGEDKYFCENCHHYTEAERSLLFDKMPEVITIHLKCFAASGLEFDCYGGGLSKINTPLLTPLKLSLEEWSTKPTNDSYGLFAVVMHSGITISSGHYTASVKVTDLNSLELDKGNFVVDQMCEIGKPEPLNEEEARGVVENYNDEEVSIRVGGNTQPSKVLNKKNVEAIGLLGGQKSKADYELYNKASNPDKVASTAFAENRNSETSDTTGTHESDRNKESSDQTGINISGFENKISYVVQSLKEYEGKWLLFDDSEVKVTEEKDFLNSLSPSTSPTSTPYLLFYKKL
Chain of Cytochrome P450 2C9 (Homo sapiens) (P11712 whole entry, looked up): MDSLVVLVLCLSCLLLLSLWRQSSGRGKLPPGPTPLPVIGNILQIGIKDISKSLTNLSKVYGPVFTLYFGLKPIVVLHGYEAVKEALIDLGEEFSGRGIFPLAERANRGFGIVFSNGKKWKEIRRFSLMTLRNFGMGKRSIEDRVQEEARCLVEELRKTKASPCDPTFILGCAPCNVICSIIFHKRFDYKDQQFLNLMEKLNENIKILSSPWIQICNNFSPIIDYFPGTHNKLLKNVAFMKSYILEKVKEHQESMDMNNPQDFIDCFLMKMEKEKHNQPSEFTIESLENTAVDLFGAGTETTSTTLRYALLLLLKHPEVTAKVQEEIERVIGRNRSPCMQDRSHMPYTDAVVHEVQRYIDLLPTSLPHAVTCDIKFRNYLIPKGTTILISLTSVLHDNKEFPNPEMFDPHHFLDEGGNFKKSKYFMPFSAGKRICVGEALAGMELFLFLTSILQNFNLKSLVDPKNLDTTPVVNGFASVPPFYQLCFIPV
Chain of Glutathione peroxidase 1 (Homo sapiens) (P07203 whole entry, looked up): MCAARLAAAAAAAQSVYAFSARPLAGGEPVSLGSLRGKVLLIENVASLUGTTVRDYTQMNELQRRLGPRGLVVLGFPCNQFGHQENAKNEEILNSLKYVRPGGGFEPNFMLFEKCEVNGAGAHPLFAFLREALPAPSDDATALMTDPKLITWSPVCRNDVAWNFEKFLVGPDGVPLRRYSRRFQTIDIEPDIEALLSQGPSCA
Chain of Pyruvate kinase PKM (Homo sapiens) (P14618 whole entry, looked up): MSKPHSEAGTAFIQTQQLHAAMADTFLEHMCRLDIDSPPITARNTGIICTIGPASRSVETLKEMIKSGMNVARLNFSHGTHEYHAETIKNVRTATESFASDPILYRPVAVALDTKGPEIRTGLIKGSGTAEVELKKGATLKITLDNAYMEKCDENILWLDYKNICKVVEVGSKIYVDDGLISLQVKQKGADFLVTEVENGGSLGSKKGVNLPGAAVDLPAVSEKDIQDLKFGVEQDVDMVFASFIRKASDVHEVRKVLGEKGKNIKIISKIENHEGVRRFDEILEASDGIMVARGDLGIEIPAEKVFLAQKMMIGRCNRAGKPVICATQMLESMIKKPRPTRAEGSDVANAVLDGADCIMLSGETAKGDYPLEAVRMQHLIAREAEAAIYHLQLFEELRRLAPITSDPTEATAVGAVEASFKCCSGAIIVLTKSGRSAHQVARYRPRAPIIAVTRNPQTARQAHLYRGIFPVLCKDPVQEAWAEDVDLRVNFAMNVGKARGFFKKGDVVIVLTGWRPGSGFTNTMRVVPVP

CCCCCCCCCCCCC/C=C\[C@@H](O)[C@@H](N)CO
active: Potency [1] 15.8 µM | Potency [7] 10 µM | Potency [11] 50.1 µM
inactive: Potency [2] > 46 µM | Potency [3] | outcome [4] | Potency [5] | Potency [6] | Potency [8] | outcome [9] | outcome [10] | Potency [12] | Potency [13]

CC(C)Oc1ccc2c(=O)c3cc(C(=O)O)ccc3oc2c1
inactive: Potency [1] | Potency [14] > 46 µM | Potency [15] | Potency [3] | Potency [12] | Potency [13]

C[C@@H](CCCCC(=O)Nc1ccc(C(F)(F)F)cc1)NCCc1cnc[nH]1
inactive: Potency [1] | Potency [14] > 46 µM | Potency [2] > 46 µM | Potency [15] | Potency [3] | Potency [17] | Potency [11] | Potency [12] | Potency [13]
active: Potency [16] 7.94 µM | Potency [5] 5.01 µM

CC(=O)C1CCC2C3CCC4=CC(=O)CCC4(C)C3CCC12C (centres undefined)
active: Potency [19] 20.9 µM | Potency [20] 18.6 µM
inactive: Potency [13] | Potency [18] | Potency [21] | Potency [22] | Z-AUC [23] -0.653
-0.604: Z-AUC ([23]; measured here: PEO1 parental Z-AUC)
-0.267: Z-AUC ([23]; measured here: PEO4 Z-AUC)

Cc1ccc(S(=O)(=O)NCc2ccccc2)cc1
inactive: Potency [14] > 46 µM | Potency [2] > 46 µM | Potency [3] | Potency [17] | Potency [12] | Potency [13]
active: Potency [1] 0.501 µM

O=C(/C=C/c1ccccc1)NC(NC(=S)Nc1cccc2cccnc12)C(Cl)(Cl)Cl (centres undefined)
inactive: Potency [13] | outcome [24]

O=S(=O)(NCCCCCCc1ccccc1)c1cccc2c(Cl)cccc12
active: Potency [1] 15.8 µM | Potency [5] 2.51 µM
inactive: Potency [14] > 46 µM | Potency [17] | Potency [12] | Potency [13]
